Assay results as given in PubChem BioAssay.
Calls of active or inactive are those of the source.

Assay: growth modulation of vineyard yeast isolate – strain RM11-1a, OD600, basal, 24 h, primary screen (AID 1177);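 also: cultures grown under basal conditions with no added stressor; test concentration not given here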
Settings: S. cerevisiae RM11-1a growth, OD600, 24 h; higher = more signal, called active from +8 up or from −8 down

z-score, inactive:
O=C1c2ccccc2[C@](Cc2ccccc2I)(C(=O)NCc2ccccc2)[C@H](c2ccc(CO)cc2)N1C1CCCCC1 -0.871
COc1ccc(C(O)C2C=CC3C(=O)N(C)C(=O)C3N2N2CCCCC2)cc1 (stereo not given) -0.378
C=C1C2CC3C(=C4C(CO[C@@H]4[C@H]4CCCN4S(=O)(=O)c4ccccc4[N+](=O)[O-])C4C(=O)N(C)C(=O)C34)CC2C(=O)N1C (stereo not given in full) -0.302
COCCOC(=O)N1C(=O)[C@@]2(c3cc(C#CC4=CCCCC4)ccc31)[C@H](c1ccc(O)cc1)N1[C@H](c3ccccc3)[C@H](c3ccccc3)OC(=O)[C@H]1[C@@H]2C(=O)Nc1nc2ccccc2s1 0.297
C[C@H]1C2=C3C(CC[C@H]4C(OCc5ccc(F)cc5C(F)(F)F)OC[C@](C)([C@@H]34)N(C(=O)OC(C)(C)C)C2)C(CO)C1CO (stereo not given in full) 1.04
COCCOC(=O)N1C(=O)[C@@]2(c3cc(C#CC4(O)CCCCCC4)ccc31)[C@H](C(=O)N1CCCCCCC1)[C@H]1C(=O)O[C@H](c3ccccc3)[C@H](c3ccccc3)N1[C@@H]2c1ccc(OCCO)cc1 1.51
COCCOC(=O)N1C(=O)[C@@]2(c3cc(C#CC4(O)CCCCCC4)ccc31)[C@H](C(N)=O)[C@H]1C(=O)O[C@H](c3ccccc3)[C@H](c3ccccc3)N1[C@@H]2c1ccccc1OCCO 2.26
CC(=O)N1Cc2ccccc2C[C@]2(N=C(c3ccc(OCCCO)cc3)O[C@@H]2c2ccccc2)C1=O 1.93
O=C1OCC=C[C@H]2OC34C=CCN(c5ccc(Cl)cc5)C(=O)[C@H]3N(CCCCCO)C(=O)[C@@H]4[C@@H]12 (stereo not given in full) 0.119
C=C(C(=O)CC[C@H](OC(=O)c1cccnc1)c1cccc(OCCO)c1)C(C)C 2.01
CC(C)C(O)C1C=CC2C(=O)N(C)C(=O)C2N1N(c1ccccc1)c1ccccc1 (stereo not given) 0.879
O=C1O[C@@H](c2ccccc2)[C@@H](c2ccccc2)N2[C@@H](c3ccc(O)cc3)[C@]3(C(=O)Nc4ccccc43)[C@@H](C(=O)Nc3nc4ccccc4s3)[C@H]12 0.72
COC(=O)[C@@]1(Cc2ccc(OC)cc2)[C@H]2c3cc(C(=O)N(C)C)n(Cc4ccccc4)c3C[C@H]2CN1C(=O)c1ccccc1 0.692
CC1CC/C=C\[C@H]2OC34C=CCN(CCN5CCOCC5)C(=O)[C@H]3N(CCO)C(=O)[C@@H]4C2C(=O)O1 (stereo not given in full) -0.585
COC(=O)[C@]1(CCS(=O)(=O)c2ccccc2)N=C(c2ccc(OCCCO)cc2)O[C@@H]1c1ccccc1CN=[N+]=[N-] 1.91
CC(C)(C)OC(=O)CC[C@]1(C(=O)O)N=C(c2ccc(OCCCO)cc2)O[C@H]1c1ccccc1 -0.279
O=C1c2ccccc2[C@@]2(Cc3ccccc3N(C3CC3)C2=O)[C@H](c2ccc(CO)cc2)N1C1CCCCC1 1.24
COCCOC(=O)N1C(=O)[C@@]2(c3ccccc31)[C@H](c1ccc(OCCO)cc1)N1[C@H](c3ccccc3)[C@H](c3ccccc3)OC(=O)[C@H]1[C@@H]2C(=O)Nc1nc2ccccc2s1 1.11
[N-]=[N+]=Nc1ccccc1C[C@@]1(C(=O)O)N=C(c2ccc(OCCCO)cc2)O[C@@H]1c1ccccc1 -0.583
CCCNC(=O)[C@@]1(c2ccc([N+](=O)[O-])cc2)CC(=O)N(C2CCCCC2)[C@@H]1c1ccc(CO)cc1I -0.327
COc1ccc([Si](C)(C)[C@H]2[C@H](CCn3cc([C@H](O)c4ccccc4)nn3)O[C@@]3(C(=O)N(Cc4ccc(N5CCOC5=O)cc4)c4ccccc43)[C@@H]2C)cc1 2.18
COCCCNC(=O)[C@@]1(Sc2ccc(C)cc2)CC(=O)N(Cc2cc(C(F)(F)F)cc(C(F)(F)F)c2)[C@@H]1c1ccc(CO)cc1 -0.219
C=CCC(OC(C)=O)[C@@H]1[C@@H](N(Cc2cc3ccccc3o2)C(=O)Cc2ccc(F)cc2)c2cc(OCCCO)ccc2N1C(=O)c1ccc2ccccc2n1 (stereo not given in full) -0.176
CCCCC(=C=CC[C@@H](O)c1ccc(OCCO)cc1)C[C@@H](O)COCc1ccccc1 -3.31
O=C1O[C@@H](c2ccccc2)[C@@H](c2ccccc2)N2[C@@H](c3ccc(O)cc3)[C@]3(C(=O)Nc4ccc(C#CCCO)cc43)[C@@H](C(=O)NC[C@H](O)c3ccccc3)[C@H]12 0.376
[N-]=[N+]=Nc1ccccc1[C@@H]1OC(c2ccc(OCCCO)cc2)=N[C@]1(CCS(=O)(=O)c1ccccc1)C(=O)NCCN1CCOCC1 -0.309
COCCCNC(=O)[C@@H]1c2ccccc2C(=O)N(Cc2ccccc2C(F)(F)F)[C@H]1c1ccc(CO)cc1 0.186
NC(=O)N1C(=O)C2C(C1=O)C1C=C(CCCO)C2C(c2cccs2)N1Cc1cc2c(cc1Br)OCO2 (stereo not given) 0.0427
CCOC(=O)C[C@H]1[C@H](OC(=O)c2ccccc2-c2ccccc2)[C@@H](NC(=O)CC(C)C)c2cc(OCCCO)ccc2N1C(=O)c1ccc2ccccc2n1 -0.078
CN1C(=O)C2C=CC(C(O)C3CCCCC3)N(N3CCCCC3)C2C1=O (stereo not given) 1.51
CO[C@H]1O[C@H](CO)[C@@H](OC(=O)Nc2ccc(C(F)(F)F)cc2)[C@H](OC(=O)Nc2ccc3c(c2)OCO3)[C@H]1OC(=O)Nc1ccc2c(c1)OCO2 1.37
NCCCCCCNC(=O)[C@@H]1C[C@@H]2C(=O)N3CCC[C@H]3C(=O)N2[C@@H]1c1ccc(O)cc1 -0.407
COC(=O)C(CC#Cc1ccc2c(c1)[C@]1(C(=O)N2)[C@H](C(=O)O)[C@H]2C(=O)O[C@H](c3ccccc3)[C@H](c3ccccc3)N2[C@@H]1c1ccccc1OCCO)C(=O)OC 2.55
CCOC(=O)[C@H]1C/C=C/C[C@H](C(=O)OCC)C(=O)O[C@H]2[C@@H](OC)O[C@H](CO)[C@@H](OC(=O)CCc3ccccc3)[C@@H]2OC1=O -0.143
C[C@]12C(=O)N(CCCCCCO)[C@@H]3C(=O)N(c4ccc(Cl)cc4)CC=CC31O[C@@H]1/C=C\CCCOC(=O)C12 (stereo not given in full) -1.29
